Experimental data reported in PubChem BioAssay (NCI).
This is part of a sample that, as a whole, favours compounds with a hit. Of some 83,000 tested, about 20% had one in any assay.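 Percent growth is the endpoint: 0 to 100 indicates growth inhibition (40 means 60% inhibition), 0 means no net growth, and negative values indicate cell death.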 Calls of active or inactive are those of the source.

tested on: SK-MEL-28 melanoma; test: NCI-60 one-dose screen, 48 h (100 = growth as untreated, 0 = no growth, -100 = all killed); settings: 10 µM unless noted
Description: Growth inhibition of the SK-MEL-28 human tumor cell line is measured as a screen for anti-cancer activity. Cells are grown in 96 well plates and exposed to the test compound for 48 hours. Compounds are tested at a single concentration, which is 10^-5 M for most compounds. The reported endpoint is percent growth (GI% or GIPRCNT), where numbers from 0 - 100% represent growth inhibition, and numbers from -100% - 0 represent cell death. For example, a value of 40 represents 60% growth inhibition. A value of 0 means no net growth occurred over the course of the experiment. A value of -40 indicates 40% of cells at the beginning of the experiment died by the end of the experiment. A value of -100 means all cells are dead at the end of the experiment.
NCI-60 Human Tumor Cell Lines Screen was performed using the standard one-dose NCI protocol, which is described in more detail at https://dtp.cancer.gov/discovery_development/nci-60/default.htm.
Compounds with GIPRCNT values below 10 were considered active. Activity score was based on GIPRCNT using the following formula: […]
Score is 0 for GIPRCNT values of 100 or above, 50 for GIPRCNT values of 0, and 100 for GIPRCNT values of -100.

| SMILES | growth |
| --- | --- |
| COC(=O)c1[nH]nc2c1C1(C(=O)c3cccc4cccc1c34)C(C#N)=C(N)O2 (stereo not given) | 112% (inactive) |
| O=S(=O)(NCCCNc1nccc(-c2[nH]c(-c3ccccc3)nc2-c2ccc(Cl)c(O)c2)n1)c1ccc(Br)cc1 | 17.3% (inactive) |
| CS(=O)(=O)Nc1cc(-c2ccc3ncc(C#N)c(NCc4ccccc4F)c3c2)cnc1Cl | 5.71% (active) |
| CCN1CCN(Cc2ccc(C(=O)Nc3ccc(C)c(Oc4ccc(-c5[nH]nc6ncnc(N)c56)cc4)c3)cc2C(F)(F)F)CC1 | 75.4% (inactive) |
| COc1c(N2CC3CCCNC3C2)c(F)cc2c(=O)c(C(=O)N/N=C/c3c[nH]c4ccccc34)cn(C3CC3)c12 (stereo not given) | 104% (inactive) |
| Cc1cc(-c2ccc(Cl)cc2)n(Cc2nnc(SCC(=O)Nc3ccc(S(N)(=O)=O)cc3)n2C2CCCCC2)n1 | 106% (inactive) |
| CC(=O)c1cc(C(=O)c2ccc(Br)cc2)n2cc(C)cc(C)c12 | 92.4% (inactive) |
| CC[C@H](CO)Nc1ccc2ncc(C#Cc3cncc(C(=O)Nc4ccc(CN5CCN(C)CC5)c(C(F)(F)F)c4)c3)n2n1 | -79.9% (active) |
| Cc1ccc2sc3c(c2c1)OC(N)=C(C#N)C3c1ccc(Cl)cc1 (stereo not given) | 75.2% (inactive) |
| NC(N)=Nc1ccc(Oc2cccc(NC(N)=Nc3ccc(I)cc3F)c2)cc1 | 85.7% (inactive) |
| Cc1ccc(-n2cc(/C=N/NC(=O)c3ccncc3)c(-c3ccc(S(C)(=O)=O)cc3)n2)cc1 | 93.4% (inactive) |
| COc1ccc(C2CC(c3cccc(Nc4nc(Cl)nc5cc(OC)c(OC)cc45)c3)=Nc3c(N)nc(N)nc3N2)cc1 (stereo not given) | 101% (inactive) |
| Cc1ccc(-c2cc3nc(C(Cl)Cl)nc(C)n3n2)cc1 | 105% (inactive) |
| C#Cc1nc(C(=O)NCCC(=O)Nc2ccc(NC(=O)c3ccc(/C=C/C(=O)c4nccn4C)cc3)cc2)cs1 | 84.8% (inactive) |
| O=C(c1ccc(Cl)cc1)C1[C@H](c2ccc(Cl)cc2)[C@@H](c2ccccc2)NC12C(=O)Nc1ccccc12 (stereo not given in full) | 81.2% (inactive) |
| Nc1ccccc1NC(=O)c1ccc(NC(=O)C/C=C/c2cccnc2)cc1 | 0.0488% (active) |
| C#CCn1cccc1CNc1ccc(OC)cc1 | -48.9% (active) |
| Nc1ncc(-c2ccc3ncnc(N4CCc5cc(F)c(F)cc54)c3c2)cn1 | 33.2% (inactive) |
| O=C(CSc1nc2ccccc2c(=O)n1-c1ccc(Cl)cc1)N/N=C/c1ccc(N2CCCCC2)cc1 | 84.8% (inactive) |
| CNCc1cccc2c1OCCCCCCC(C)(O)CC(C)(C)S(=O)(=O)c1ccc(cc1)-c1cnc(N)c(n1)C(=O)N2 (stereo not given) | 13.5% (inactive) |

| SMILES | growth |
| --- | --- |
| CC(=O)C1=C(C)NC(NNC(N)=S)=NC1c1ccccc1 (stereo not given) | 98.1% (inactive) |
| NS(=O)(=O)c1ccc(Nc2nc(N/N=C/c3ccccn3)nc(Nc3ccccc3)n2)cc1 | -64.3% (active) |
| Cc1cc(C(NC(=O)CCCCCNc2cccc3c2C(=O)N(C2CCC(=O)NC2=O)C3=O)c2ccc3c(c2)OC(F)(F)O3)c(O)c2ncccc12 (stereo not given) | 81% (inactive) |
| Cc1cc(-c2ccc(Cl)cc2)n(Cc2nnc(SCC(=O)Nc3ccc(S(N)(=O)=O)cc3)n2-c2ccc([N+](=O)[O-])cc2)n1 | 97.4% (inactive) |
| N#Cc1cnc2ccc(-c3cnc4[nH]ncc4c3)cc2c1N1CCc2cc(F)c(Cl)cc21 | 31.3% (inactive) |
| Nc1nc(Nc2ccccc2SSc2ccccc2Nc2nc(N)nc(-c3ccc4ccccc4c3)n2)nc(-c2ccc3ccccc3c2)n1 | 102% (inactive) |
| O=C(Nc1nc2ccc([N+](=O)[O-])cc2s1)Nc1ccccc1Cl | 49.5% (inactive) |
| O=C(Cn1cc(-c2ccccc2)nn1)Nc1nc(-c2ccc(Cl)cc2)cs1 | 108% (inactive) |
| Cc1nc2ncc(-c3ccc4ncnc(NCc5ccccc5)c4c3)cc2[nH]1 | 63.1% (inactive) |
| C=CCN(C)S(=O)(=O)/N=C1\NC(=O)NC1=C(Cl)Cl | -83.6% (active) |
| NS(=O)(=O)c1ccc(Nc2nc(N/N=C/c3c[nH]c4ccccc34)nc(Nc3ccccc3)n2)cc1 | 45.9% (inactive) |
| O=C(CN1CCN(c2cc(=O)[nH]c3ccc(F)cc23)CC1)Nc1ccc(Cl)cc1 | 82.3% (inactive) |
| O=c1[nH]c2ccccc2cc1CSc1ccccc1Nc1nccc(-c2ccc(Cl)cc2)n1 | 107% (inactive) |
| Cc1nn(-c2ccccc2)c2ncnc(N/N=C/c3ccccc3O)c12 | 23.2% (inactive) |
| CC(C)(C)c1ccc(C(=O)Nc2nc3ccc(O)cc3s2)cc1 | 47.1% (inactive) |
| NS(=O)(=O)c1ccc(Nc2cc(-c3ccccc3)nc(SCC(=O)c3ccccc3)n2)cc1 | 104% (inactive) |
| Nc1nc(-c2cccc([N+](=O)[O-])c2)c(N=Nc2ccc(Br)cc2)s1 | 4.69% (active) |
| CS(=O)(=O)c1ccc(-c2nn(-c3ccccc3)cc2/C=N/NC(=O)c2nc(N)n[nH]2)cc1 | 108% (inactive) |
| O=C(NNc1nc2cc(F)ccc2n2c(CN3CCCC3)ccc12)c1cnccn1 | 30.8% (inactive) |
| N=c1c2cc(-c3ccccc3)oc2ncn1/N=C/c1ccc(Cl)cc1 | 82.9% (inactive) |
